Data on 40 compounds can be found in PubChem BioAssay (NCATS).

Values joined by “and” are separate entries in the source; they are usually repeats but may differ in a detail not shown here. Equal entries are not always repeated. Results filed as inconclusive are left out.

The experiment can be described thus: qHTS assay for small molecule agonists of retinoid X receptor alpha signaling (AID 588544). The following applies: HEK293T RXRa-UAS-bla, beta-lactamase reporter, 18 h; 530 nm emission. The text has this: NIH Chemical Genomics Center [NCGC] U.S. Environmental Protection Agency [EPA] National Institutes of Environmental Health Sciences [NIEHS] National Toxicology Program [NTP] NCGC Assay Overview The Retinoid X receptor (RXR), a nuclear hormone receptor is expressed in liver, spleen, placenta, epidermis, central nervous system. These receptors are able to form homo and heterodimers with other nuclear receptors and due to this heterodimerizing ability, RXR functions as master regulators producing diverse physiological effects. Three subtypes of RXR exist; alpha, beta and gamma. Retinoid X receptor alpha (RXR-alpha) has potential roles in metabolic signaling pathways, skin alopecia, dermal cysts, cardiac development, insulin sensitization etc. Therefore screening environmental chemicals on RXR-alpha signaling can be used for the studies focused on such therapeutic applications.
NCGC Assay Protocol Summary Using a beta-lactamase reporter-gene under control of Retinoid X receptor--alpha (RXR-alpha) response element, a cell-based assay [GeneBLAzer (RXR-alpha -UAS-bla assay developed by Invitrogen] was used to measure RXR-alpha ligands signaling. GeneBLAzer RXR-alpha -UAS-bla HEK293T cells were used with assay medium containing 2% charcoal-stripped FBS. The assay was performed in clear bottom black Greiner 1536-well plates. 9-cis-retinoic acid was used in the screen as the positive control. Library compounds were measured for their ability to stimulate the reporter gene activity. Compounds were screened in a titration series in 1536-well format. The fluorescence intensity (405 nm excitation, 460/530 nm emission) was measured using an EnVision plate reader. Data was normalized relative to 9-cis-retinoic acid control (500 nM, 100%), and DMSO only wells (basal, 0%). Concentration-response titration points for each compound were fitted to the Hill equation yielding concentrations of half-maximal stimulation (EC50) and maximal response (efficacy) values. qHTS protocol for RXR-alpha beta-lactamase assay in agonist mode [Step] [Parameter] [Value] [Description] 1. Reagent; 6 uL; 2500 cells/well 2. Incubation; 37 C for 4 hrs 3. Compounds; 23 nL; 0.59 nM to 92 uM 4. Controls (9-cis-retinoic acid); 23 nL, - One column with dose response, start 38 uM, 1:3 dilutions in duplicates - Final concentrations of 500 nM and 50 nM in two columns 5. Incubation; 37 C for 18 hrs 6. Detection reagent; 1 uL of CCF4-dye 7. Incubation; RT for 2 hrs 8. Detection; Fluorescence; Envision plate reader
With `CN1COCN(Cc2cnc(Cl)s2)/C1=N\[N+](=O)[O-]`, the max response is -27.5%. Turning to `C#CCO`, the max response is 3.2%. For the compound `O=C(NC(=O)c1c(F)cccc1F)Nc1ccc(OC(F)(F)C(F)OC(F)(F)F)c(Cl)c1` (stereo not given), the max response is -12.6%.

Regarding `[CH3][Sn]([Cl])([Cl])[Cl]`, the max response is -11.9%. `CC1(C)[C@H](C(=O)O[C@H](C#N)c2cccc(Oc3ccccc3)c2)[C@@H]1C=C(Br)Br`: the max response was -14.7%. Turning to `CCc1cnc(C2=NC(C)(C(C)C)C(=O)N2)c(C(=O)O)c1` (stereo not given), the max response is -15.1%. For `S=C(S)NCCNC(=S)S`, the max response turned out to be 9.28%. For the compound `O=C(O)COc1ccc(Cl)cc1`, the max response is 18.4%.

For `Nc1nc(N)nc(N)n1`, the max response is -6.58%. For the compound `FC(F)(F)c1ccc(OCCCOc2c(Cl)cc(OCC=C(Cl)Cl)cc2Cl)nc1`, the max response turned out to be 5.75%.

As for `O=[N+]([O-])C(Br)Br`, the max response is -3.79%.

For the compound `Cc1cc(C)nc(Nc2ccccc2)n1`, the max response amounted to 1.3%. For `O=C1NCCN1Cc1ccc(Cl)nc1`, the max response is -6.75%. In the case of `C#CCC1=C(C)[C@H](OC(=O)[C@H]2[C@H](C=C(C)C)C2(C)C)CC1=O`, the max response came out at 11.7%. Turning to `CCCCC(CC)COC(=O)Cl` (stereo not given), the max response was -16.3%. For `COc1cc(OC)nc(NC(=O)NS(=O)(=O)c2ncccc2OCC(F)(F)F)n1`, the max response is -19.3%. Take `CCCOCC(=Nc1ccc(Cl)cc1C(F)(F)F)n1ccnc1`: the max response was -2.58%. Regarding `O=C(NC(=O)c1c(F)cccc1F)Nc1cc(Cl)c(OC(F)(F)C(F)C(F)(F)F)c(Cl)c1F` (stereo not given), the max response is 23%.

Turning to `CCC(C)c1ccc(O)cc1` (stereo not given), the max response was -6.05%. As to `COC(=O)c1ccccc1S(=O)(=O)NC(=O)N(C)c1nc(C)nc(OC)n1`, the max response was -6.9%. For `C=CC(=O)NCO`, the max response is -12.6% and -9.15%. Then `COc1cc(Cl)c(OC)cc1Cl`, with -12.5%.

With `CCC[CH2][Sn]([CH2]CCC)([CH2]CCC)[O][Sn]([CH2]CCC)([CH2]CCC)[CH2]CCC`, the max response was -23.3%. Turning to `[CH3][Sn]([CH3])([Cl])[Cl]`, the max response was -7.56%. Next, `CCCC1COC(Cn2cncn2)(c2ccc(Cl)cc2Cl)O1` (stereo not given): 1.7%; `FC(F)(F)c1ccc(Cl)cc1`: -3.02% and -12.4%. For the compound `ClCc1ccccc1Cl`, the max response was -22.8%. For `c1ccccc1`, the max response was -2.6% and -9.93% and -11.1%. With `CCCCC(CC)CO[N+](=O)[O-]` (stereo not given), the max response is -0.882%. With `N#Cc1c[nH]cc1-c1cccc2c1OC(F)(F)O2`, the max response is -13.3%. For `COP(=O)(NC(C)=O)SC` (stereo not given), the max response worked out at 4.58%. Next, `Nc1cnn(-c2ccccc2)c(=O)c1Cl`: -6.12%; `O=C1C=CC(=O)c2ccccc21`: 12.1%. In the case of `CCOc1nc(C(Cl)(Cl)Cl)ns1`, the max response is -11.9%.

Turning to `O=C(NC(=O)c1c(F)cccc1F)Nc1cc(Cl)c(OC(F)(F)C(F)F)c(Cl)c1`, the max response came to 5.34%. For `CCC(C)n1c(=O)[nH]c(C)c(Br)c1=O` (stereo not given), the max response was 0.805%. On to `CCCSP(=O)(OCC)Oc1ccc(Br)cc1Cl` (stereo not given), for which the max response came to 0.651%.

Take `CCCCCCCCCCCCCCC(Br)C(=O)O` (stereo not given): the max response is -6.32%. Consider `CCc1cc(C)cc(CC)c1-c1c(OC(=O)C(C)(C)C)n2n(c1=O)CCOCC2`, for which the max response is -12.9%. On to `CCOc1nc(F)cc2nc(S(=O)(=O)Nc3c(Cl)cccc3Cl)nn12`, for which the max response was 3.57%.
